Assay outcomes as filed in PubChem BioAssay.
Sampled rows, rich in hits. Any-hit rate of the full collection: about 11%.
OTUD3 block: human OTUD3 deubiquitinase inhibition; Q5T2D3; purified OTUD3, Ub-rhodamine fluorescence, 2 h; inhibition, % at 25 µM; 0.7% of 47,000 active; AID 1645858
USP17 block: inhibitors of human USP17 deubiquitinase. 6.5% of 47,000 active. purified USP17, Ub-rhodamine cleavage fluorescence, 3 h. inhibition, % at 50 µM
USP30 inh: human USP30 deubiquitinase inhibition | purified USP30, Ub-rhodamine cleavage fluorescence | inhibition, % at 25 µM | 5.3% of 47,000 active | Q70CQ3
USP28 inh: inhibitors of human USP28 deubiquitinase | Q96RU2 | purified USP28, Ub-rhodamine cleavage fluorescence, 30 min | inhibition, % at 25 µM | 3% of 47,000 active | AID 1645857
An asterisk follows results filed as active; / = no result shown. Cut-off read from the data, not from the text of the source: active = inhibition above about 30%; inactive = the rest.

SMILES	OTUD3 block	USP17 block	USP30 inh	USP28 inh
Cc1ccc(NS(=O)(=O)c2c(C)[nH]c(C)c2C(=O)N2CCCC2)c(C)c1	-7	-9	-11	-9
C=C1C=C(NCC2CCCO2)n2nc3nc(C)cc(C)c3c2N1 (centres undefined)	-39	-48	-185	-51
CCOc1ccccc1NC(=O)CCc1nc2ccccc2[nH]1	1	-10	/	/
O=C(CCc1ccccc1)Nc1cc(F)c2nc(N3CCOCC3)ccc2c1	8	16	-2	3
COc1ccccc1-c1nnc2sc(COc3cccc(C)c3)nn12	18	17	42*	25
CCOc1ccccc1NC(=O)C(OC(=O)c1ccc(OCC(=O)Nc2ccc(OC)cc2)c(OC)c1)c1ccccc1 (centres undefined)	1	19	-81	-11
CCOC(=O)c1cccc(NC(=O)c2ccc(S(=O)(=O)N3CCN(C)CC3)cc2)c1	-1	/	-2	31*
Cc1ncc(-c2ccc(C)c(S(=O)(=O)Nc3cccc(C#N)c3)c2)o1	3	14	13	14
COc1cccc(C(=O)Nc2cccn3nc(C)nc23)c1	6	7	23	3
Cc1n[nH]c(C)c1S(=O)(=O)N1c2ccccc2CC1C (centres undefined)	-3	-6	-27	-12
Cc1cc(C)cc(C(=O)N2CCC(Oc3ccc(C(=O)N(C)C)cn3)CC2)c1	2	1	0	44*
COc1ccccc1NC(=O)c1cn2c(n1)CCCC2	14	0	18	10
Cc1cc(C(=O)CSc2nc3ccccc3[nH]2)c(C)n1Cc1ccco1	3	50*	-50	25
Cc1c(OCC(=O)Nc2nc3ccccc3[nH]2)ccc2c3c(c(=O)oc12)CCC3	0	37*	52*	8
Cc1csc(-c2cc(S(=O)(=O)N3CCCCC3)c(C)n2C)n1	12	5	29	10
CSc1nc2ncn(CC(=O)Nc3ccc(Br)cc3)c(=O)c2s1	-2	-5	1	-6
O=C(COc1ccc(Cl)cc1)Nc1ccc(S(=O)(=O)Nc2ccccc2)cc1	7	41*	38*	21
CC(NC(=O)CNC(=O)c1ccc2c(c1)OCO2)c1cc2ccccc2o1 (centres undefined)	-3	42*	3	14
N#Cc1c(C(F)(F)F)cc(-c2ccccc2)nc1N1CCOCC1	0	30*	0	-5
COc1ccc(C(=O)OCC(=O)N2CCC(Cc3ccccc3)CC2)cc1[N+](=O)[O-]	7	11	46*	36*
CCOC(=O)c1ccc(S(=O)(=O)N2CCC(C(=O)OC(C)C(=O)Nc3cccc([N+](=O)[O-])c3)CC2)cc1 (centres undefined)	15	8	83*	42*
COc1ccc(CCC(=O)Nc2ccc3c(c2)Sc2ccccc2C(=O)N3C)cc1	16	/	39*	32*
Cc1cc(C)c2c(c1)cc(C)c1nn(CC(N)=O)c(=O)n12	2	6	10	0
CCOc1ccc(CNC(=O)CCC(=O)N2Cc3cccn3-c3ccccc32)cc1	2	-1	-13	5
Cc1cccc(NC(=O)c2ccc(N3C(=O)C(C)CS3(=O)=O)cc2)c1C (centres undefined)	3	34*	/	/
SMILES	OTUD3 block	USP17 block	USP30 inh	USP28 inh
CCCNC(=O)C1CCc2nc(N3CCN(C(=O)C4CCC4)CC3)sc2C1 (centres undefined)	-11	-9	2	-10
Cn1c(SCC(=O)Nc2ccc(N3CCOCC3)cc2)nnc1-c1ccco1	15	9	9	14
Cc1nc(Sc2ccc3ccccc3c2)c2oc3ccccc3c2n1	12	42*	40*	18
Cc1ccc(C(=O)Nc2nc3n(n2)C(c2ccccc2)CC(=O)N3)cc1 (centres undefined)	1	71*	10	-1
CCN1C[C@@]23CN(C(=O)C4CCC4)C[C@@H](C[C@@H]2S1(=O)=O)O3	-5	-8	-2	-4
Cc1ccc(S(=O)(=O)N2CCC(CC(=O)NCCN3CCCCC3)CC2)cc1	9	8	13	12
COc1ccc(CCNC(=O)C2CCCN(c3nc4ccsc4c(=O)s3)C2)cc1OC (centres undefined)	-8	-5	-4	-11
CC(C)N1CC[C@@H]2[C@H]1C(=O)NC[C@H](CCC(=O)N1CCCC1)N2C	8	-56	21	34*
CC(C)C12CN3CC(C(C)C)(CN(C1)C3[C@@H](O)[C@H](O)[C@H](O)[C@@H](O)CO)C2=O (some centres undefined)	22	7	30*	11
O=C(COc1ccccc1-c1nnc(-c2ccccc2)o1)NCc1ccccc1Cl	0	-6	-3	-2
CC(=O)c1ccc(NC(=O)CCC(=O)N2CCOc3ccccc32)cc1	4	-1	-5	6
